Screens from PubChem BioAssay.
Rows were chosen to be rich in hits. Some 2.4% of all compounds tested hit in one or more screens of this group.
FEN1 inh: human FEN1 inhibition; P39748; Potency, µM (series often up to 114 µM), without a hit: at the top dose activity change, negative = inhibition, usual class: inhibitors; Recombinant FEN1 flap cleavage, fluorescence, 15 min; 390,000 compounds, 0.35% hits; AID 588795; also: % is scaled to controls: 0 for no effect and ±100 for the full control effect; nearly all actives have a fitted effect of over 65% in size
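Reaction started by adding substrate (50 nM final) to 10 nM enzyme after 15 min room-temperature compound preincubation. Reads at 0 and 15 min, with data normalized and fitted to a four-parameter Hill equation.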
Pol eta inh: DNA polymerase eta (human) inhibition; AID 588591; Potency, µM (titrated, usually from 114 µM), without a hit: at the top dose activity change, negative = inhibition, usual class: inhibitors; recombinant Pol eta, fluorescent DNA replication assay; Q9Y253; 390,000 compounds, 1.2% hits; also: % is scaled to controls: 0 for no effect and ±100 for the full control effect
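Pol eta (10 nM) was preincubated with compounds for 15 min at room temperature, after which fluorescent replication substrate (50 nM final) was added to start the reaction. Fluorescence was read kinetically at 0 and 10 min.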
Pol iota inh: blocks human DNA polymerase iota activity; Potency, µM (series often up to 115 µM), inactives show at the highest dose activity, negative = inhibition, usual class: inhibitors; Pol iota fluorescent replication assay, 10 min; 390,000 compounds, 1% hits
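Pol iota at 10 nM preincubated 15 min with compounds at room temperature; reaction started with fluorescent substrate, 50 nM final. Fluorescence read kinetically at 0 and 10 min; buffer-only wells as negative control.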
POLK inh: blocks human DNA polymerase kappa activity; AID 588579; Q9UBT6; Potency, µM (doses to about 107 µM), for inactives: at the highest dose activity, negative = inhibition, most hits filed as inhibitors; purified Pol kappa, fluorescent DNA synthesis assay, 10 min; 400,000 compounds, 0.53% hits; also: % is scaled to controls: 0 for no effect and ±100 for the full control effect
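Kinetic fluorescence readout at 0 and 10 min followed reaction start with substrate at 50 nM final. Beforehand, enzyme (10 nM Pol kappa) stood 15 min with compound at room temperature; buffer-only wells were negative controls.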
Pol beta inh: DNA polymerase beta (human) inhibition | P06746 | Pol beta primer extension/strand displacement, fluorescence kinetic | Potency, µM (highest dose often 114 µM), inactives show at the top dose activity change, negative = inhibition, hits mostly inhibitors | 340,000 compounds, 1.3% hits | AID 485314; also: % is scaled to controls: 0 for no effect and ±100 for the full control effect
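Values derive from four-parameter Hill fits of normalized kinetic data: reads at 0 and 10 min following addition of 50 nM substrate to 10 nM Pol beta preincubated 15 min with compound.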
WRN inhibitor: WRN helicase (human) inhibition | Q14191 | WRN helicase unwinding, fluorescent forked duplex, kinetic | Potency, µM (highest dose often 114 µM), without a hit: at the highest dose activity change, negative = inhibition, usual class: inhibitors | 360,000 compounds, 0.46% hits | AID 651768; also: % is scaled to controls: 0 for no effect and ±100 for the full control effect; nearly all actives have a fitted effect of over 55% in size
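Kinetic fluorescence helicase assay: unwinding of a quenched forked DNA duplex (100 nM final) with 2 mM ATP final raises red fluorescence (525/598 nm). Compounds sat 15 min at room temperature with 20 nM WRN beforehand.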
* = called active by the depositor; ? = inconclusive; nt = no result shown; [ ] = remark or other dose. Calls follow the shape of the dose curve; as a rule, active = well fitted curve in the direction sought with a large enough effect; inconclusive = small, poorly fitted or top-dose-only effect, or another doubt; inactive = no such curve, though single readings can be large; an effect the other way counts as inactive or inconclusive. Potency is read from the fitted curve at half-maximal effect.

SMILES	FEN1 inh	Pol eta inh	Pol iota inh	POLK inh	Pol beta inh	WRN inhibitor
Cc1ccc(-c2noc(-c3ccc(N4CCCCC4C)c([N+](=O)[O-])c3)n2)cc1 (stereo unspecified)	-3.3%	0.9%	-29.0%	-6.9%	1.7%	nt
CN=c1scc(C)n1/N=C/c1ccc(O)cc1	-5.2%	-19.5%	-9.5%	-9.9%	16.4%	-0.1%
CCn1c(SCC(=O)Nc2ccc3c(c2)c2ccccc2n3CC)nnc1-c1ccco1	50.1µM*	25.1µM*	?	35.5µM*	1.7%	185.4%
C=C(C)C(=O)Nc1cccc(C2=NOC3(C2)C[C@H](C(N)=O)N(C(=O)CC#N)C3)c1 (stereo partly specified)	-11.4%	20µM*	?	?	35.5µM*	-31.8%
O=C(CSc1nccn1Cc1ccc2c(c1)OCO2)Nc1ccccc1F	5.6%	-17.2%	34.9%	0.7%[60.1 µM]	-10.3%	nt
COc1ccc(C)cc1NS(=O)(=O)c1c(C(=O)N2CCCCCC2)c(C)n(C)c1C	4.5%	-12.0%	5.3%	0.0%	-1.7%	nt
O=C(NC1CCCC1)c1ccc2nc(-c3ccco3)c(-c3ccco3)nc2c1	?	3.55µM*	?	22.4µM*	50.1µM*	39.8µM*
CN(C)c1ccc(CNC(=O)C2CCN(Cc3cc4ccccc4n3Cc3ccccc3)CC2)cc1	-1.1%	-15.3%	-3.4%	-0.2%[60.1 µM]	0.5%	nt
CC(C)CCOc1ccc(C(=O)Nc2sc3c(c2C#N)CCCCC3)cc1	?	8.2%	-82.9%	89.1µM*	6.8%	nt
CC[C@]12c3[nH]c4ccccc4c3CCN1C(=O)C(CC(=O)NCCCn1ccnc1)C[C@@H]2C(=O)N1CCN(C(=O)C2CC2)CC1 (stereo partly specified)	12.2%	-10.2%	-6.9%	-12.4%	nt	-0.7%
CC(C)c1ccc(S(=O)(=O)c2nnn3c2nc(N2CCCCC2)c2sccc23)cc1	-12.1%	-19.1%	21.2%	-5.2%	34.2%	nt
Cc1cc(NS(=O)(=O)c2ccc(NC(=O)C(F)(F)F)cc2)nc(C)n1	14.3%	3.2%	23.6%	-6.2%	56.2µM*	13.5%
Cc1cc(C)c(S(=O)(=O)ON2C(=O)c3ccccc3C2=O)cc1C	-14.9%	-5.3%	-3.9%	-8.1%	2.7%	35.5µM*
Cc1[nH]nc2c1C(c1ccc(-c3ccccc3C#N)o1)C(C#N)=C(N)O2 (stereo unspecified)	2.1%	4.4%	10.4%	4.0%	56.2µM*	-31.5%
Cc1cc2c(N)cccc2nn1	?	-10.6%	5.62µM*	89.1µM*	22.4µM*	?
CC(=O)c1cccc(NC(=O)CSc2ccc(-c3ccccn3)nn2)c1	?	-0.5%	19.8%	-9.8%	0.6%	-8.3%
